Screening results deposited in PubChem BioAssay by several laboratories.
Most compounds without a hit are left out; they make up all but 0.78% or so of the library.
SSB-PriA inh: K. pneumoniae PriA-SSBct interaction inhibition; AlphaScreen SSBct-PriA binding, biotinylated peptide; inhibition, % at 33 µM; 430,000 compounds, 0.6% hits; AID 1272365; in the data active = inhibition mostly above about 37%, no sharp cut-off; inactive = mostly below about 20%
3CLpro inhibitor: SARS-CoV 3CLpro protease inhibition. recombinant SARS-CoV 3CLpro, quenched FRET peptide cleavage. inhibition, % at 6 µM. P0C6X7. 290,000 compounds, 0.14% hits; in the data active = inhibition above about 12%
BJeLR lethal: BJeLR cell viability loss. BJeLR (HRASV12) viability, CellTiter-Glo ATP luminescence, 48 h. inhibition, % (no concentration beside the values). 300,000 compounds, 0.17% hits; in the data active = inhibition above about 50%
Each line names hits and unclear results; the compound was inactive in the other large screens.

O=C(Nc1nc(-c2ccccn2)cs1)c1ccc(S(=O)(=O)N2CCOCC2)cc1	SSB-PriA inh 114.5 (no result: 3CLpro inhibitor, BJeLR lethal)
CCOCC(=O)NC(C)Cc1ccco1 (stereo unspecified)	none (no result: 3CLpro inhibitor, BJeLR lethal)
Cc1c(C)c(C)c(S(=O)(=O)NCCc2ccc3c(c2)CCCN3C)c(C)c1C	none (no result: 3CLpro inhibitor, BJeLR lethal)
Cc1ccc(S(=O)(=O)N2CCOCC2)cc1C(=O)Nc1nc(-c2ccccn2)cs1	none (no result: 3CLpro inhibitor, BJeLR lethal)
COc1ccc(Cc2nnc(NC(=O)C3CCCC3)o2)cc1	none (no result: 3CLpro inhibitor, BJeLR lethal)
COc1cccc2c1C(=O)c1c(O)c3c(c(O)c1C2=O)C[C@@](O)(C(=O)CO)C[C@@H]3O[C@H]1C[C@H](N)[C@@H](O)[C@H](C)O1	SSB-PriA inh 45.8, BJeLR lethal 74.1 (no result: 3CLpro inhibitor)
O=C(NCc1ccc(C(O)c2ccccc2)s1)C(=O)Nc1ccon1 (stereo unspecified)	none (no result: 3CLpro inhibitor, BJeLR lethal)
O=C(c1ccc(F)cc1)N1CCC2(Cl)CCCCC2C1c1ccccc1 (stereo unspecified)	none (no result: 3CLpro inhibitor, BJeLR lethal)
Cc1nnc(C2CCN(C(=O)NCc3cccs3)CC2)s1	none (no result: 3CLpro inhibitor, BJeLR lethal)
CC(C)[C@]12O[C@H]1[C@@H]1O[C@]13[C@]1(O[C@H]1C[C@H]1C4=C(CC[C@@]13C)C(=O)OC4)[C@@H]2O	BJeLR lethal 68.2 (no result: SSB-PriA inh)
Cc1ccc(-c2n[nH]c(-c3ccccn3)n2)cc1	none (no result: 3CLpro inhibitor, BJeLR lethal)
O=C(Nc1nc(-c2csc(NC(=O)c3ccc(S(=O)(=O)N4CCOCC4)cc3)n2)cs1)c1ccc(S(=O)(=O)N2CCOCC2)cc1	none (no result: 3CLpro inhibitor, BJeLR lethal)
Cc1ccc(Cl)cc1S(=O)(=O)NCCc1ccc2c(c1)CCCN2C	SSB-PriA inh 59.0 (no result: 3CLpro inhibitor, BJeLR lethal)
O=C(Nc1nc(-c2ccccn2)cs1)c1cc(S(=O)(=O)N2CCOCC2)ccc1Cl	SSB-PriA inh 116.0 (no result: 3CLpro inhibitor, BJeLR lethal)
Cc1ccc(Cl)cc1S(=O)(=O)NCC(c1ccc2c(c1)CCN2C)N1CCOCC1 (stereo unspecified)	none (no result: 3CLpro inhibitor, BJeLR lethal)
O=C(CSC1=NNC(c2ccccn2)S1)Nc1cccc(Cl)c1 (stereo unspecified)	SSB-PriA inh 42.1
O=C(Nc1nc(-c2ccncc2)cs1)c1cccc(S(=O)(=O)N2CCOCC2)c1	none (no result: 3CLpro inhibitor, BJeLR lethal)
COc1cccc2c1C(=O)c1c(O)c3c(c(O)c1C2=O)CC(O)(C(=O)CO)CC3OC1CC(N(C)C)C(O)C(C)O1 (stereo unspecified)	none (no result: 3CLpro inhibitor, BJeLR lethal)
CC(=O)[C@]1(O)Cc2c(O)c3c(c(O)c2[C@@H](O[C@H]2C[C@H](N)[C@H](O)[C@H](C)O2)C1)C(=O)c1ccccc1C3=O	BJeLR lethal 82.1 (no result: 3CLpro inhibitor)
COc1ccc(S(=O)(=O)N2CC(N3C(=O)CCC3=O)C2)cc1Cl	none (no result: 3CLpro inhibitor, BJeLR lethal)
Cc1cc(C)c(S(=O)(=O)NCCc2ccc3c(c2)CCCN3C)cc1C	SSB-PriA inh 40.0 (no result: 3CLpro inhibitor, BJeLR lethal)
Cc1ccc(OCc2nc(-c3ccccn3)n[nH]2)cc1	SSB-PriA inh 108.7
Cc1cc(CNS(=O)(=O)c2cn(C)cn2)c(C)o1	none (no result: 3CLpro inhibitor, BJeLR lethal)
COc1ccc(C(=O)Nc2ccccn2)cc1S(=O)(=O)N1CCOCC1	none
COc1ccc(O[C@H]2CCN(C(=O)N3CCNC3=O)C2)nn1	none (no result: 3CLpro inhibitor, BJeLR lethal)
O[C@@H](c1cc(C(F)(F)F)nc2c(C(F)(F)F)cccc12)[C@H]1CCCCN1	none (no result: 3CLpro inhibitor)
COc1cccc2c1C(=O)c1c(O)c3c(c(O)c1C2=O)C[C@@](O)(C(C)=O)C[C@@H]3O[C@H]1C[C@H](N)[C@H](O)[C@H](C)O1	none (no result: BJeLR lethal)
O=C(O)Cc1nc(-c2ccccn2)n[nH]1	none (no result: 3CLpro inhibitor, BJeLR lethal)
Cc1ccccc1C(=O)NC(=S)Nc1ccccc1N1CCCC1	SSB-PriA inh 39.3
Cc1cccc(OCc2nc(-c3ccccn3)n[nH]2)c1	SSB-PriA inh 90.0
COc1ccc(C(=O)Nc2nc(-c3ccccn3)cs2)cc1S(=O)(=O)N1CCOCC1	SSB-PriA inh 46.4 (no result: 3CLpro inhibitor, BJeLR lethal)
O=C(CSc1ccc(-c2ccccn2)nn1)Nc1cccc(Cl)c1	none (no result: 3CLpro inhibitor, BJeLR lethal)
COc1ccccc1C(=O)NC(=S)Nc1ccccc1N1CCCC1	none (no result: SSB-PriA inh)
CC1CC(C)CN(S(=O)(=O)c2ccc(C(=O)NCCCn3ccnc3)cc2)C1 (stereo unspecified)	BJeLR lethal 108.9
OC(c1cc(-c2ccc(Cl)cc2)nc2ccccc12)C1CCCCN1 (stereo unspecified)	BJeLR lethal 125.7
CCOc1ccc(CC(=O)NCCC(O)C2CCOCC2)cc1 (stereo unspecified)	none (no result: 3CLpro inhibitor, BJeLR lethal)
O=C(CSC1=NNC(c2ccccn2)S1)Nc1ccccc1 (stereo unspecified)	SSB-PriA inh 87.3
O=C(NCC1COCCO1)c1nnn(-c2ccccc2F)c1-c1ccccn1 (stereo unspecified)	none (no result: 3CLpro inhibitor, BJeLR lethal)
O=C(CCCNS(=O)(=O)c1ccc(Cl)cc1)NCc1ccco1	none (no result: 3CLpro inhibitor, BJeLR lethal)
Cc1ccc(NC(=O)CC2Sc3ccc(C(F)(F)F)cc3NC2=O)c(Br)c1 (stereo unspecified)	none (no result: 3CLpro inhibitor, BJeLR lethal)
O=C(NCCCn1ccnc1)c1ccc(S(=O)(=O)N2CCCCCC2)cc1	none
COCc1nc(-c2ccccn2)n[nH]1	SSB-PriA inh 67.7 (no result: 3CLpro inhibitor, BJeLR lethal)
O=C(Nc1nc(-c2ccccn2)cs1)c1cccc(S(=O)(=O)N2CCOCC2)c1	SSB-PriA inh 81.3 (no result: 3CLpro inhibitor, BJeLR lethal)
Cc1cccc(OCc2n[nH]c(=S)n2-c2ccccc2)c1	none
COc1ccc(N2CCN(CCNC(=O)C(=O)Nc3ccc(C)c(F)c3)CC2)cc1	none (no result: 3CLpro inhibitor, BJeLR lethal)
